These results are taken from PubChem BioAssay (NCI).

This is part of a sample that, as a whole, favours compounds with a hit. Of some 83,000 tested, about 20% had one in any assay.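 Each cell line was grown in a 96-well plate and treated with one concentration of compound for 48 hours. Values below 10 were considered active.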 Active and inactive are the calls of the source.

This experiment deals with HT29 colon. The experiment in a line: NCI-60 one-dose screen, 48 h (100 = growth as untreated, 0 = no growth, -100 = all killed). Particulars: 10 µM unless noted. How it is done: Growth inhibition of the HT29 human tumor cell line is measured as a screen for anti-cancer activity. Cells are grown in 96 well plates and exposed to the test compound for 48 hours. Compounds are tested at a single concentration, which is 10^-5 M for most compounds. The reported endpoint is percent growth (GI% or GIPRCNT), where numbers from 0 - 100% represent growth inhibition, and numbers from -100% - 0 represent cell death. For example, a value of 40 represents 60% growth inhibition. A value of 0 means no net growth occurred over the course of the experiment. A value of -40 indicates 40% of cells at the beginning of the experiment died by the end of the experiment. A value of -100 means all cells are dead at the end of the experiment.
NCI-60 Human Tumor Cell Lines Screen was performed using the standard one-dose NCI protocol, which is described in more detail at https://dtp.cancer.gov/discovery_development/nci-60/default.htm.
Compounds with GIPRCNT values below 10 were considered active. Activity score was based on GIPRCNT using the following formula: […]
Score is 0 for GIPRCNT values of 100 or above, 50 for GIPRCNT values of 0, and 100 for GIPRCNT values of -100.
As to `CN1CCN(CCCOc2cccc3nc(Nc4ccc(Cl)c(C(F)(F)F)c4)ccc23)CC1`, the growth was -58.9% (active).

For `COCCN1CCN(Cc2ccc(-c3n[nH]c4c3C(=O)c3c(NC(=O)NN5CCOCC5)cccc3-4)cc2)CC1`, the growth is -22.3% (active).

With `Cc1cc(Nc2cc(N3CCN(C)CC3)nc(/C=C/c3ccccc3)n2)n[nH]1`, the growth is -34.3% (active).

With `CCCCn1c(C)nc2ccc(Nc3nc(N4CCN(C)CC4)nc4nc[nH]c34)cc21`, the growth is 90.9% (inactive).

Regarding `CNC(=O)c1cc(Oc2ccc(NC(=O)Nc3cc(C(C)(C)C)nn3-c3ccc4ncccc4c3)c(F)c2)ccn1`, the growth was -45.3% (active).

In the case of `C=CCN(/C=C1/C(=O)O[C@H](COC)[C@@]2(C)C1=C(O)C(=O)C1=C2[C@H](OC(C)=O)C[C@]2(C)C(=O)CC[C@@H]12)CC=C`, the growth was 13.7% (inactive).

As to `COc1ccc(COc2cc3oc(=O)c4cc(C(C)O)ccc4c3cc2OC)cc1` (stereo not given), the growth is 30.1% (inactive).

As to `COc1cc2ncnc(Nc3cccc(Cl)c3F)c2cc1OC(=O)N1CCN(C)C[C@H]1C`, the growth is 53.9% (inactive).

Regarding `CO/C=C/C(=O)c1cc2cnc3c(=N)cc(NC(=O)C(C)C)c([nH]1)c23`, the growth is -21.5% (active).

For the compound `Cc1cc(C(O)CN(C)C)cc2c1ccc1cc(C(C)C)ccc12` (stereo not given), the growth was -65.1% (active).

Regarding `CO[C@H](C(=O)N[C@@H](CCCCNC(=O)OCc1ccccc1)C(=O)OC(C)(C)C)[C@@H]1Cc2cc3cc(OC4CC(OC5CC(O)C(O)C(C)O5)C(O)C(C)O4)c(C)c(O)c3c(O)c2C(=O)[C@H]1OC1CC(OC2CC(OC3CC(C)(O)C(O)C(C)O3)C(O)C(C)O2)C(O)C(C)O1` (stereo not given in full), the growth is 2.05% (active).

For `CC1(O)CCC2CC3OC3(C)CCC3OC3(C)C(O)CC1C2(C)C` (stereo not given), the growth was 102% (inactive).

As for `CN1CCC(CNc2ccc3ncc(-c4cccc(OC(F)(F)F)c4)n3n2)CC1`, the growth was -46.1% (active).

`Cc1cccc(Cl)c1NC(=O)c1cnc(Nc2cc(N3CCOCC3)cc(N3CCOCC3)c2)s1`: the growth is -10.2% (active).

For the compound `CNC(=O)c1cc(Oc2cccc3nc(Nc4ccc(Oc5ccccc5)cc4)ccc23)ccn1`, the growth was 62.5% (inactive).

`COC1CCC(N2C(=O)CNc3ncc(-c4ccc(C(C)(C)O)nc4)nc32)CC1` (stereo not given): the growth is 5.39% (active).

As for `COC(=O)[C@]12CC[C@@H](C)[C@H](C)[C@@H]1C1=CC[C@@H]3[C@@]4(C)C[C@@H](OC(=O)/C=C/c5ccccc5)[C@H](O)[C@@](C)(CO)[C@@H]4[C@H](O)C[C@@]3(C)[C@]1(C)CC2`, the growth was -49.3% (active).

`CCN(CC)CCNC(=O)c1c(C)[nH]c(/C=C2\C(=O)Nc3ccc(F)cc32)c1C`: the growth is -53.9% (active).

`COc1cc(NCCN(CC(C)C)CC(C)C)c2ncc(C)cc2c1`: the growth was 86.1% (inactive).

For `CC(=Nc1ccccc1)C1=C(O)C(Cc2ccc(O)cc2)NC1=O` (stereo not given), the growth is 1.34% (active).

As to `CN(N)c1nc2sc3c(c2c(=O)[nH]1)CCCC3`, the growth was 90.4% (inactive).

Turning to `Cc1c(NC(=O)OC[C@@H]2COCCN2)cn2ncnc(Nc3ccc4c(cnn4Cc4cccc(F)c4)c3)c12`, the growth is -6.28% (active).

Turning to `Cc1cn(-c2cc(NC(=O)c3ccc(C)c(Nc4nccc(-c5cccnc5)n4)c3)cc(C(F)(F)F)c2)cn1`, the growth was 17.4% (inactive).

For `Cc1cc(N(CCNc2ccnc3cc(Cl)ccc23)Cc2ccc3c(c2)OCO3)nc(N2CCCC2)n1`, the growth was -10.2% (active).

Consider `Cc1cc(N2CCCC2)nc(N(CCCNc2ccnc3cc(Cl)ccc23)Cc2ccc3c(c2)OCO3)n1`, for which the growth was -23.9% (active).

Consider `Cc1nn(-c2nc3ccccc3[nH]2)c2c1C(c1ccc(O)cc1)CC(=O)N2` (stereo not given), for which the growth is 83.9% (inactive).

Take `COc1ccc(Cc2cc(-c3ccccc3C)n[nH]c2=O)cc1`: the growth is 98.1% (inactive).

With `N#CC1(C#N)C(c2cccs2)NC(c2cccs2)C1(C#N)C#N` (stereo not given), the growth was 103% (inactive).

As for `CC(C)OP(=O)(CCC(=O)c1c[nH]c2ccccc12)OC(C)C`, the growth was 97.2% (inactive).

For the compound `Cn1ccnc1C(=O)/C=C/c1ccc(CC(=O)Nc2ccc(S(F)(F)(F)(F)F)cc2)cc1`, the growth is -36% (active).

Consider `COc1ccc2c(CCc3ccc(Cl)cc3)c3[n+](cc2c1OC)CCc1cc2c(cc1-3)OCO2`, for which the growth is 43.1% (inactive).

For `Cc1cc2c(F)c(Oc3ncnn4cc(OC[C@@H](C)OC(=O)[C@H](C)N)c(C)c34)ccc2[nH]1`, the growth is 6.32% (active).

Take `CS(=O)(=O)CCNCc1ccc(-c2ccc3ncnc(Nc4ccc(OCc5cccc(F)c5)c(Cl)c4)c3c2)o1`: the growth is -59.1% (active).

As to `CC[C@@H]1C(=O)N(C)c2cnc(Nc3ccc(C(=O)NC4CCC(N5CCN(CC6CC6)CC5)CC4)cc3OC)nc2N1C(C)C` (stereo not given in full), the growth is -25.9% (active).

For the compound `COc1cccc2cc(-c3nc(C4CCC(C(=O)O)CC4)n4ncnc(N)c34)[nH]c12` (stereo not given), the growth was 14.3% (inactive).

In the case of `COc1ccc(-c2nc(N)ncc2Oc2ccccc2OC)c(O)c1`, the growth is 10.3% (inactive).

In the case of `O=C1C=CC2(NN=C(c3ccccc3)N2c2ccccc2)c2cccc(O)c21` (stereo not given), the growth is 44.3% (inactive).

With `N#CC(C#N)=NO`, the growth is 91.7% (inactive).

For the compound `C#Cc1cccc(Nc2ncnc3cc4c(cc23)OCCOCCOCCO4)c1`, the growth is 57% (inactive).

Turning to `O=C1OCC2=C1C(c1cccc(F)c1)c1cc3c(cc1N2CCO)OCCO3` (stereo not given), the growth is 4.94% (active).
